From PubChem BioAssay (Tox21) come the findings set out here.

Molecules are shown by their SMILES. Values without a mark were called inactive. Records with an inconclusive call do not appear. Calls of active or inactive are those of the source. Unless noted, calls come from the whole dose curve; as a rule, active = well fitted curve in the direction sought with a large enough effect in the repeat runs; inconclusive = weak or mixed curves; inactive = no such curve, though single readings can be large; an effect the other way counts as inactive or inconclusive.

Assay [1] is described as follows: qHTS assay to identify small molecule antagonists of the retinoid acid receptor (RAR) signaling pathway - cell viability counter screen (AID 1159551). Note: nearly all actives have a fitted effect of over 35% in size. Put shortly:
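C3RL4 RARE-luciferase line; cpds + retinol 1 uM final, 6 h, 37 C/5% CO2; CellTiter-Glo ATP luminescence, 30 min RT.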
A general note: Quantitative high-throughput screening tests each substance at several concentrations.

Assay [2] in a line: qHTS assay to identify small molecule agonists of the retinoic acid receptor (RAR) signaling pathway (AID 1159553). The method in brief:
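RARE-luc C3RL4 cells; overnight attachment 37 C/5% CO2; compound (DMSO) 6 hr; luciferase reagent, 30 min RT; luminescence read-out.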

Assay [3] can be described thus: qHTS assay to identify small molecule antagonists of the estrogen related receptor (ERR) signaling pathway from Tox21 library - cell viability counter screen (AID 1224834). Note: nearly all actives have a fitted effect of over 30% in size. Put shortly: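 Multiplexed viability counter screen in ERR cells: 17.5 h compound exposure at 37 C, CellTiter-Fluor added, 30 min at 37 C/5% CO2, fluorescence read.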
In assay [4] the target is Luciferin 4-monooxygenase (Photinus pyralis) (UniProt P08659). The experiment in a line: qHTS assay to identify small molecule inhibitors of firefly luciferase (AID 1224835). Note: nearly all actives have a fitted effect of over 25% in size. Note: potency is the fitted concentration of half-maximal effect. Put shortly: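 Quantitative HTS format; KM concentrations of both substrates. Purified P. pyralis FLuc activity quantified from luminescence images.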
Sequence of Luciferin 4-monooxygenase (Photinus pyralis) (P08659 whole entry, looked up): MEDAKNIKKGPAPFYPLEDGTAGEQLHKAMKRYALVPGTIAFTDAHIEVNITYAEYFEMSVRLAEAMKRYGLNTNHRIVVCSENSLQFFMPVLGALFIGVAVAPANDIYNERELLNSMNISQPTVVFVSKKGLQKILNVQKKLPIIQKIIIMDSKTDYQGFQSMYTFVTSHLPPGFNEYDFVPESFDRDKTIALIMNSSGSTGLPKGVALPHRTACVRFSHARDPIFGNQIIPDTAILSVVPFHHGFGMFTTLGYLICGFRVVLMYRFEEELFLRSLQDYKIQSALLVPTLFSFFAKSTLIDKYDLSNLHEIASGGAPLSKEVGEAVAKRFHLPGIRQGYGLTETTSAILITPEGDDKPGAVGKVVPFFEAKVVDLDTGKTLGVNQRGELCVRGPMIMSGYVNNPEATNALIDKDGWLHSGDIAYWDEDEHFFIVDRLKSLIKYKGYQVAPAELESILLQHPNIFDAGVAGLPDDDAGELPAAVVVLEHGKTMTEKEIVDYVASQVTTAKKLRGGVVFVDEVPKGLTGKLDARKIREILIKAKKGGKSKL
Assay [5] can be described thus: qHTS assay to identify small molecule agonists of the constitutive androstane receptor (CAR) signaling pathway - cell viability counter screen (AID 1224836). Note: nearly all actives have a fitted effect of over 45% in size. Put shortly: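 HepG2 cells stably carrying hCAR and a CYP2B6-2.2kb reporter were plated 4 h, then given compounds at 15 concentrations plus PK11195 (final 0.75 uM). After 23 h at 37 C, viability was read by CellTiter-Fluor fluorescence.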

Assay [6] is described as follows: qHTS assay to identify small molecule antagonists of the constitutive androstane receptor (CAR) signaling pathway - cell viability counter screen (AID 1224837). Note: nearly all actives have a fitted effect of over 45% in size. The method in brief:
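Read-out: CellTiter-Fluor fluorescence after 23 hr at 37 C/5% CO2. Cells: HepG2 double-stable for hCAR and CYP2B6-2.2kb. Compounds tested at 15 concentrations in the presence of CITCO, final concentration 50 nM.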

The target of assay [7] is Nuclear receptor subfamily 1 group I member 3 (Homo sapiens) (UniProt Q14994). In words: qHTS assay to identify small molecule antagonists of the constitutive androstane receptor (CAR) signaling pathway (AID 1224838). Note: nearly all actives have a fitted effect of over 40% in size. Put shortly:
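Read-out: ONE-Glo luciferase luminescence after 30 min at room temperature. HepG2-CYP2B6-hCAR double-stable cells, compounds in 15-point titration plus 50 nM CITCO final, 24 h at 37 C/5% CO2.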

Assay [8] shares this target. The experiment in a line: qHTS assay to identify small molecule agonists of the constitutive androstane receptor (CAR) signaling pathway (AID 1224839). Note: nearly all actives have a fitted effect of over 15% in size. The method in brief:
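HepG2 cells stably expressing hCAR and a CYP2B6-2.2kb luciferase reporter were treated with compounds at 15 concentrations plus 0.75 uM PK11195 (final) for 24 h at 37 C; luminescence was read after ONE-Glo addition.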

Assay [9] in a line: qHTS assay to identify small molecule antagonists of the estrogen related receptor signaling pathway with the pleiotropic PPARgamma coactivator (PGC) from Tox21 10K library - cell viability counter screen (AID 1224840; active = well fitted cell-killing curve with a large enough effect in the repeat runs, not every such curve was filed as active; note: nearly all actives have a fitted effect of over 40% in size). The method in brief:
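Fluorescence read-out of CellTiter-Fluor viability reagent, added after cells had been exposed to compound in DMSO for 17.5 h at 37 C; 30 min development at 37 C/5% CO2. Cells: PGC/ERR line, 2,000/well.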

Assay [10] concerns the target Thyrotropin receptor (Homo sapiens) (UniProt P16473). The experiment in a line: qHTS assay to identify small molecule agonists of the thyroid stimulating hormone receptor (TSHR) signaling pathway (AID 1224843; calls by dose curve; note: nearly all actives have a fitted effect of over 45% in size). The method in brief:
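Compounds are titrated over 15 concentrations, in triplicate, onto TSHR-HEK293 cells seeded at 800/well. Plates sit 30 min at room temperature before cAMP-d2 and anti-cAMP cryptate are added; signal is read after a further hour.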

Assay [11] can be described thus: qHTS assay to identify small molecule agonists of the hypoxia (HIF-1) signaling pathway - cell viability counter screen (AID 1224844; calls by dose curve; note: nearly all actives have a fitted effect of over 50% in size). Put shortly: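 CellTiter-Glo luminescence read-out, 30 min RT, taken in the same wells as the beta-lactamase HRE reporter assay; HRE-bla ME-180 cells, 0.5% dialyzed FBS, 17 hr compound treatment at 37C, 5% CO2.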
A short description of assay [12]: qHTS assay to identify small molecule agonists of H2AX (AID 1224845; active = well fitted activation curve with a large enough effect in the signal ratio in the repeat runs, not every such curve was filed as active; the % refers to the signal ratio). The method in brief: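 Wild-type CHO-K1 cells plated overnight, then exposed 3 hr at 37C to compounds at 15 concentrations (0.76% DMSO). Lysed, then HTRF anti-pH2AX(S139)-cryptate/anti-H2AX-d2 detection after 24 hr at room temperature; emissions 665 and 620 nm.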
Assay [13] is described as follows: qHTS assay to identify small molecule agonists of the hypoxia (HIF-1) signaling pathway (AID 1224846; active = well fitted activation curve with a large enough effect in the signal ratio in the repeat runs, not every such curve was filed as active; the % refers to the signal ratio). The method in brief:
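Beta-lactamase FRET read-out (CCF4-AM substrate) from ME-180 cells carrying an HRE-driven bla reporter, after 17 hrs compound exposure at 37C/5% CO2. Cells were seeded at 2,000 per well in 0.5% dialyzed FBS medium and preincubated 5 hrs.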

Assay [14] in a line: qHTS assay to identify small molecule agonists of H2AX - cell viability counter screen (AID 1224847; calls by dose curve; note: top concentration of the series differs between compounds; nearly all actives have a fitted effect of over 30% in size). Put shortly: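 Wild-type CHO-K1 cells (10% FBS medium) were plated overnight at 37C, exposed to compounds at 15 concentrations for 3 hr at 37C (0.76% DMSO final), and viability was read as CellTiter-Glo luminescence after 30 min at room temperature.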
Assay [15] in a line: qHTS RealTime-Glo MT Cell Viability Assay in HepG2 cells - 24 hour (AID 1224867). Note: nearly all actives have a fitted effect of over 50% in size. The method in brief: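 Cells + NanoLuc/prosubstrate dispensed (600 cells/well) → 5 h at 37 C/5% CO2 → compounds in DMSO transferred → 40 h incubation at 37 C, luminescence read at 0, 8, 16, 24, 32, 40 h.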
Assay [16] can be described thus: qHTS assay to identify small molecule antagonists of the estrogen related receptor signaling pathway with the pleiotropic PPARgamma coactivator (PGC) from Tox21 10K library (AID 1224841; call rule not given here; note: actives are mostly falling curves and most rising ones were filed inactive; nearly all actives have a fitted effect of over 50% in size). Put shortly: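 Luminescence read-out (One-Glo luciferase reagent, 30 min at room temperature) from PGC/ERR cells exposed to DMSO-dissolved test compounds for 18 h at 37 C; cells, 2,000 per well, had been preincubated 6 h before compound transfer.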

Assay [17] can be described thus: qHTS assay to identify small molecule agonists of the estrogen related receptor signaling pathway with the pleiotropic PPARgamma coactivator (PGC) from Tox21 10K library (AID 1224842). Note: nearly all actives have a fitted effect of over 15% in size. The method in brief:
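PGC/ERR reporter cells (NTP line) were seeded 2,000 per well, rested 6 h at 37 C/5% CO2, then pin-dosed with compounds in DMSO for 18 h at 37 C; luciferase read by One-Glo luminescence after 30 min at room temperature.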

Assay [18] in a line: qHTS assay to identify small molecule antagonists of the estrogen related receptor (ERR) signaling pathway from Tox21 library (AID 1224848). Note: nearly all actives have a fitted effect of over 50% in size. Put shortly: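 First, 2,000 ERR cells per well were plated and held 6 h at 37 C/5% CO2. Next, compounds in DMSO were pinned in and left 18 h at 37 C. Finally, ONE-Glo was added and luminescence read after 30 min at room temperature.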

Assay [19] in a line: qHTS assay to identify small molecule agonists of the estrogen related receptor (ERR) signaling pathway from Tox21 library (AID 1224849; calls by dose curve; note: nearly all actives have a fitted effect of over 15% in size). The note with it: ERR reporter cell line, ONE-Glo luciferase, 18 h; at 92.4 µM (top of the series) unless noted. Put shortly: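 Luminescence readout (ONE-Glo, 30 min RT) after 18 h compound exposure at 37 C of NTP-supplied ERR reporter cells; cells were plated 6 h before compound addition by pin tool.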

A short description of assay [20]: qHTS assay to identify small molecule antagonists of the retinoic acid receptor (RAR) signaling pathway (AID 1159552; note: nearly all actives have a fitted effect of over 50% in size). The method in brief: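 RARE-luc C3RL4 cells; cpds + 1 uM (final) retinol, 6 hr, 37 C/5% CO2; luciferase reagent, 30 min RT, luminescence readout. Inhibitors of retinol-driven signal scored.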
% is set by controls: 0 for no effect and ±100 for the full control effect.

Sequence of Nuclear receptor subfamily 1 group I member 3 (Homo sapiens) (Q14994 whole entry, looked up): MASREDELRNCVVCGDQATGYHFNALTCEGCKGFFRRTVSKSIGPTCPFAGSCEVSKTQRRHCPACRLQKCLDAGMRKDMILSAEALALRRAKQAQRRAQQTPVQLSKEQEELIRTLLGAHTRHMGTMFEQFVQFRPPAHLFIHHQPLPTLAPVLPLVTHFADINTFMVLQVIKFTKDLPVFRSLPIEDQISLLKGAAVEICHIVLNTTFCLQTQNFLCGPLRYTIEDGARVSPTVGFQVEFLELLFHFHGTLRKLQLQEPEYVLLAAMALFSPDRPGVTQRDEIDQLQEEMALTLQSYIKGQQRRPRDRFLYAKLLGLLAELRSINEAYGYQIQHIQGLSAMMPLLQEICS
Sequence of Thyrotropin receptor (Homo sapiens) (P16473 whole entry, looked up): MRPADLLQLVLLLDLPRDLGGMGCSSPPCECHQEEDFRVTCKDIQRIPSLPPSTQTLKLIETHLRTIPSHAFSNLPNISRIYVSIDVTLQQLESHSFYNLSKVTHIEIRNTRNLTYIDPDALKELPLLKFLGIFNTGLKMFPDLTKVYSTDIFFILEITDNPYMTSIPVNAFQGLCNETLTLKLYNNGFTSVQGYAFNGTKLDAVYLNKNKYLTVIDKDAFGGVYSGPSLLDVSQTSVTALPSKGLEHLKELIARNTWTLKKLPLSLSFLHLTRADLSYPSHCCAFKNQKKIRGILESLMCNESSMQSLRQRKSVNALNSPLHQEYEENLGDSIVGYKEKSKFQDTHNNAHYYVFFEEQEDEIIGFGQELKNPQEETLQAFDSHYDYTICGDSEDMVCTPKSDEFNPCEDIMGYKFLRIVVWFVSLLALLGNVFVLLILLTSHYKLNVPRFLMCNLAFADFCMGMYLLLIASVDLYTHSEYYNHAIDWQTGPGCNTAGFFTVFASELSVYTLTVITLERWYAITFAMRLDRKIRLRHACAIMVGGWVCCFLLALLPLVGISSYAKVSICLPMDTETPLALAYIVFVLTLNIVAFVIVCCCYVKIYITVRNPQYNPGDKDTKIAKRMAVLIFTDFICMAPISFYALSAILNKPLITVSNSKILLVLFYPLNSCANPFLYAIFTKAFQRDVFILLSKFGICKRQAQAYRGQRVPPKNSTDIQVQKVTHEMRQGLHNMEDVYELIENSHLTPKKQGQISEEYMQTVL

As for `COC(=O)c1ccc(NC(C)=O)cc1OC`, the compound was called inactive in [1], in assay [3], in assay [5], in assay [6], in assay [7] and in assay [9]. Besides, the outcome in [11], in assay [12], in assay [13], in assay [14] and in [15] was inactive. In addition, the Potency result in [2], in assay [4], in assay [8] and in assay [10] was “inactive” in each case.
In the case of `CO/N=C(\C(=O)O)c1csc(NC(=O)CCl)n1`, the outcome in assay [1], in [3], in [5], in [6], in assay [7] and in assay [9] was inactive. For the same compound, the call in [12], in assay [13], in assay [14], in [18] and in [15] was inactive. Further, the Potency entry in assay [2], in [4], in assay [8], in assay [16] and in [17] was “inactive” each time. Moreover, the activity change, positive = activation in [19] was 4.95% [at 42.5 µM].
With `CCCCCCCCOCCC#N`, the call in assay [20], in assay [3], in [5], in assay [7], in [9] and in assay [11] was inactive. The compound was classed as inactive in assay [12], in assay [13], in assay [14], in assay [18] and in [15]. Also, the Potency entry in assay [2], in assay [4], in assay [8], in assay [16], in [17] and in [10] was “inactive” in each case. Besides, the activity change, positive = activation in assay [19] was 3%.
`CC(=O)SCC(CC(=O)c1ccc(C)cc1)C(=O)O` (stereo unspecified): the result in [20], in assay [3], in assay [5], in assay [9], in assay [11] and in assay [12] was inactive. Besides, the call in assay [13], in assay [14], in assay [18] and in assay [15] was inactive. In addition, the Potency result in assay [2], in assay [16], in [17] and in assay [10] was “inactive” in each case. The Potency in [4] was 27.5 µM (active). For the same compound, the activity change, positive = activation in [19] is 8.89% [at 42.5 µM].
On to `C/C(Cl)=C/CCl`, for which the compound was classed as inactive in assay [20], in assay [3], in assay [5], in [6], in assay [7] and in assay [9]. In addition, the compound was classed as inactive in assay [11], in assay [12], in [13], in assay [14] and in assay [15]. Further, the Potency result in assay [2], in assay [4], in assay [8] and in assay [10] was “inactive” throughout.
With `Cc1ccc(S(=O)(=O)NC(=O)NN2CC3CCCC3C2)cc1` (stereo unspecified), the compound was classed as inactive in [20], in assay [3], in [5], in assay [7], in [9] and in assay [11]. In addition, the call in assay [12], in [14] and in assay [15] was inactive. The Potency entry in assay [2], in [4], in assay [8] and in assay [10] was “inactive” in each case.
For `CN1C(CCl)Nc2cc(Cl)c(S(N)(=O)=O)cc2S1(=O)=O` (stereo unspecified), the compound was classed as inactive in [20], in assay [3], in [5], in assay [6], in [7] and in [9]. The compound was called inactive in assay [11], in assay [12], in assay [13], in assay [14], in assay [18] and in [15]. The Potency entry in assay [2], in assay [4], in [8], in assay [16] and in assay [17] was “inactive” throughout. For the same compound, in assay [19], the activity change, positive = activation is 0.151% [at 42.5 µM].
As to `Cc1ccc(OC(=O)CC(C)C)cc1`, the call in assay [20], in assay [3], in [5], in assay [7], in [9] and in assay [11] was inactive. The outcome in assay [12], in assay [14], in [18] and in assay [15] was inactive. Besides, the Potency result in [2], in [8], in assay [16], in assay [17] and in [10] was “inactive” each time. Further, the Potency in assay [4] was 35.6 µM (active). In addition, the activity change, positive = activation in assay [19] was -0.118%.
For `O=C(OOC(=O)c1ccccc1)c1ccccc1`, the result in [20], in [3], in assay [5], in assay [6], in [9] and in assay [11] was inactive. The compound was classed as inactive in assay [12], in assay [13] and in [15]. Further, the Potency result in [2], in assay [4] and in assay [10] was “inactive” in each case.
